Compounds with a hit are over-represented: about 12% of the library has one in this group of screens.
LASV entry inh: qHTS for Inhibitors of binding or entry into cells for Lassa Virus; Lassa virus pseudotype entry inhibition, cell reporter; Potency, µM (highest dose often 37.9 µM), usual class: inhibitors; 1.2% of 300,000 active; AID 540256, 2011; calls by dose curve; tested in HEK293 cells; note: nearly all actives have a fitted effect of over 50% in size
Marburg entry inh: qHTS for inhibitors of binding or entry into cells for Marburg Virus | Marburg virus pseudotyped entry inhibition, cell reporter | Potency, µM (top dose mostly 37.8 µM), usual class: inhibitors | 1.8% of 300,000 active; calls by dose curve; tested in HEK293 cells
Shiga toxin inh: A qHTS for Small Molecule Inhibitors of Shiga Toxin; Vero cells, Shiga toxin protein synthesis inhibition reporter; inhibition, % at 38.7 µM; 9.2% of 290,000 active; in the data active = inhibition mostly above about 28%, no sharp cut-off; inactive = mostly below about 43%
CHX counter: Cycloheximide Counterscreen for Small Molecule Inhibitors of Shiga Toxin. cell reporter, cycloheximide protein synthesis inhibition counterscreen. max response, %. 12% of 300,000 active. AID 2314, 2010; in the data active = max response mostly above about 13%, no sharp cut-off; inactive = mostly below about 14%; note: read at 38.3 µM for the half of the compounds with a filed dose
Of the large screens only hits and unclear results are named; the others gave an inactive call.

CCN(CC(=O)NCc1ccc(F)cc1)C(=O)c1ccc(COc2ccccc2)cc1	LASV entry inh inconclusive, Shiga toxin inh 99.0, CHX counter 52.2
Cc1cccc(OCC(=O)Nc2ccccc2N2CCCCC2)c1	none
O=C(COc1ccccc1)NNC(=S)NC(=O)c1ccc(Cl)cc1Cl	none
O=C(NN=C1CCCC1)c1ccc(Br)cc1	LASV entry inh inconclusive
CCCCCCCCCCCCC/C=C/C(O)C(COP(=O)(O)OCCN)NC(=O)CCCCCCCCCCCCCCCCC (centres undefined)	none (no result: LASV entry inh, Marburg entry inh)
O=C(O)CCC(=O)N1CCN(c2ncccc2C(F)(F)F)CC1	none
O=C(N/N=C/c1ccccn1)c1cccs1	Shiga toxin inh 76, CHX counter 38
Cc1ccc(C2=Nc3ccccc3N=C(C(Cl)Cl)C2)cc1	LASV entry inh inconclusive, Marburg entry inh inconclusive, Shiga toxin inh 123.3, CHX counter 41.4
CC(=NCC1CCCO1)c1c(O)n(C2CCCCC2)c(=O)[nH]c1=O (centres undefined)	none (no result: LASV entry inh, Marburg entry inh)
Cc1cc(OCC(=O)NCCO)ccc1Cl	none
Cc1ccc2oc(-c3cccc(N)c3)nc2c1	LASV entry inh inconclusive, Marburg entry inh 13µM, Shiga toxin inh 58, CHX counter 26
O=C(CN1C(=O)S/C(=C\c2ccc(F)cc2)C1=O)Nc1cccc(S(=O)(=O)NCc2ccco2)c1	Shiga toxin inh 138.0, CHX counter 66.9
COc1ccc(C(=O)NCC2OCCc3ccccc32)c(O)c1 (centres undefined)	Shiga toxin inh 46.9, CHX counter 23.5
CN(C)c1nc(C=C(C#N)C#N)c(Cl)n1-c1ccc(F)cc1	LASV entry inh inconclusive, Marburg entry inh inconclusive, CHX counter 24.0
COc1ccc2oc(C(=O)OCC(=O)NCC3CCCO3)c(C)c2c1 (centres undefined)	none (no result: Shiga toxin inh, CHX counter)
Cc1ccc(S(=O)(=O)Nc2ccccc2C(=O)Nc2nc(-c3ccc(F)cc3)cs2)cc1	LASV entry inh 3.3µM, Marburg entry inh 2.8µM
CC(=O)c1cccc(NC(=O)NCc2ccccn2)c1	LASV entry inh inconclusive, Shiga toxin inh 50, CHX counter 31
Cc1cc(SCC(=O)N/N=C/c2ccc(O)cc2O)c(C)cc1Br	LASV entry inh 4.61µM, Marburg entry inh inconclusive
COC(=O)C1CCN(C(=O)COC(=O)C2CCN(S(=O)(=O)c3ccc(C)c(C)c3)CC2)CC1	LASV entry inh inconclusive (no result: Shiga toxin inh, CHX counter)
CCO[C@H](c1cc(OC)cc([N+](=O)[O-])c1OC)[C@H](C)[C@@H](OC)[C@H](C)/C=C/CC(=O)OC	none (no result: LASV entry inh, Shiga toxin inh, CHX counter)
CCN(CC)S(=O)(=O)c1ccc(NC(=O)c2ccccn2)cc1	Shiga toxin inh 96, CHX counter 30
COc1cc(/C=C/C(=O)O)cc(S(=O)(=O)N2CCCc3ccccc32)c1OC	CHX counter 12.4 (no result: LASV entry inh, Marburg entry inh)
Cc1cccc(-c2nsc(SCC(=O)NCc3ccc4c(c3)OCO4)n2)c1	none
Cc1cc(C(=O)CSc2nc3ccc(Cl)cc3[nH]2)c(C)n1C	none
COc1cccc(C(=O)N=c2sc3cc(S(C)(=O)=O)ccc3n2C)c1	Shiga toxin inh 80, CHX counter 28
COc1ccc(C(=O)Nc2ccc(NC(=O)c3ccco3)c(Cl)c2)cc1OC	none
COC1CCN(C(=O)c2ccc3oc(C(C)C)nc3c2)CC1	Shiga toxin inh 19.6, CHX counter 22.8
CCS(=O)(=O)c1ccc(OC)c(Nc2ncc(-c3cccc(F)c3)o2)c1	none (no result: Marburg entry inh, Shiga toxin inh, CHX counter)
O=[N+]([O-])c1ccccc1CNCCc1ccc(F)cc1	Shiga toxin inh 68, CHX counter 40
N[C@@H](Cn1ccc(=O)c(O)c1)C(=O)O	LASV entry inh inconclusive (no result: Shiga toxin inh, CHX counter)
Cc1ccccc1NC(=O)C(Cc1ccccc1)N1Cc2ccccc2C1=O (centres undefined)	none (no result: Marburg entry inh, Shiga toxin inh, CHX counter)
CCOc1ccc(C(=O)Nc2nc(C)c(C(=O)OC)s2)cc1	Marburg entry inh inconclusive, Shiga toxin inh 51, CHX counter 35
CCOc1ccc2oc(C(=O)NCC3CCCO3)c(C)c2c1 (centres undefined)	Shiga toxin inh 88.5, CHX counter 45.7 (no result: LASV entry inh, Marburg entry inh)
CC(NC(=O)CCCCCNC(=O)N1CCn2c1nc1ccccc12)c1ccccc1 (centres undefined)	none (no result: LASV entry inh, Marburg entry inh)
O=S(=O)(Nc1nc2ccccc2nc1NCc1ccco1)c1cccs1	none
CCOC(=O)c1cnc(SC)nc1N	CHX counter 17
CNCc1ccccc1OCC(=O)Nc1ccccc1	Shiga toxin inh 74.0, CHX counter 35.4
CCOc1ccc(CCNC(=O)Cn2nc(CC)n3c(cc4c(OC)cccc43)c2=O)cc1OCC	none (no result: LASV entry inh, Shiga toxin inh, CHX counter)
COC(CNC(=O)CCc1c(C)nc2c(-c3ccccc3)c(C)nn2c1C)OC	Marburg entry inh inconclusive
C=CCn1c(SCC(=O)Nc2nnc(C)s2)nnc1C1CC1	Marburg entry inh inconclusive, CHX counter 16
COc1ccc(-c2noc(CN(C)Cc3ccccc3)n2)cc1	CHX counter 11 (no result: LASV entry inh, Marburg entry inh)
Cc1ccc(C)c(N=Nc2ccc(O)c3ncccc23)c1	Shiga toxin inh 151, CHX counter 43 (no result: LASV entry inh, Marburg entry inh)
O=[N+]([O-])c1ccccc1/C=N/NC1=NCCCCC1	Marburg entry inh inconclusive, Shiga toxin inh 43, CHX counter 77
CCN(CC)C(=O)Cn1c(SCC(=O)Nc2ccc(F)cc2)nc2ccccc21	none (no result: Marburg entry inh, Shiga toxin inh, CHX counter)
O=C(O/N=C/c1ccc2c(c1)OCO2)c1ccccc1Cl	Shiga toxin inh 132, CHX counter 55 (no result: LASV entry inh, Marburg entry inh)
Cc1cccc(C)c1Nc1ncnc2ccccc12	none (no result: LASV entry inh, Marburg entry inh)
CCN(C(=O)COC(=O)c1ccccc1Oc1ccccc1)c1c(N)n(Cc2ccccc2)c(=O)[nH]c1=O	none (no result: Shiga toxin inh, CHX counter)
CN1CCC(NCCC(c2ccc(F)cc2)c2ccc(Cl)cc2)CC1 (centres undefined)	LASV entry inh inconclusive, Marburg entry inh inconclusive
Cc1cccc(NC(=O)C2CCCN(S(=O)(=O)c3c(C)[nH]c(=O)[nH]c3=O)C2)c1C (centres undefined)	none (no result: Shiga toxin inh, CHX counter)
S=C(NCc1ccco1)Nc1cccc(Cl)c1	Shiga toxin inh 32.0
Cc1ccc(S(=O)(=O)N2CCN(C(=O)N(c3ccccc3)c3ccccc3)CC2)cc1	LASV entry inh inconclusive, Marburg entry inh 18µM
O=[N+]([O-])c1cccc(-c2ccc3nnc(SCc4ccccn4)n3n2)c1	none (no result: LASV entry inh, Marburg entry inh)
O=C(Nc1nc(-c2cc3ccccc3o2)cs1)c1ccc(S(=O)(=O)N2CCCC2)cc1	LASV entry inh inconclusive, Marburg entry inh inconclusive
COc1ccccc1N/C(N)=N/c1nc(CSc2nc3ccccc3s2)cc(=O)[nH]1	Shiga toxin inh 47.9 (no result: LASV entry inh)
c1ccc2c(c1)NC1(CCCCC1)n1c-2nc2ccccc21	CHX counter 26
O=C(c1cc2c(=O)n3ccccc3nc2s1)N1CCN(c2cccc(Cl)c2)CC1	Marburg entry inh inconclusive
Cc1ccc(S(=O)(=O)N(CC(=O)N2CCCCCC2)c2ccccc2)cc1	LASV entry inh 6.5µM
COc1cccc(OCc2cc(C(=O)NCC3CCCCC3)no2)c1	Shiga toxin inh 38, CHX counter 35 (no result: LASV entry inh, Marburg entry inh)
C=CCn1c(=S)[nH]c2cc(C(=O)Nc3ccc(F)cc3)ccc2c1=O	LASV entry inh inconclusive, Marburg entry inh inconclusive
CCOc1ccc(Nc2nc(N)nc(CSC(=S)N3CCOCC3)n2)cc1	CHX counter 44.2 (no result: LASV entry inh, Marburg entry inh)
Cc1nn(-c2ccccc2)c2sc(C(=O)Nc3cccc(O)c3)cc12	LASV entry inh inconclusive (no result: Shiga toxin inh, CHX counter)
O=C(NCc1cccs1)c1nn2cccnc2c1Cl	LASV entry inh inconclusive, CHX counter 21.5
Cc1ccc(NC(=O)c2noc3c2CCC3)cc1C	LASV entry inh inconclusive, Marburg entry inh inconclusive, Shiga toxin inh 93.3, CHX counter 27.9

Screening results as filed in PubChem BioAssay.
